# According to the supplement of paper PMC10037445:
# Over roughly 2,900 compounds, “NF-kB SEAP reporter activity, fold change vs agonist alone” has its median near 0.99; the highest 2% begin near 2.6. Shown is part of a subset that was picked to be rich in the highest values.
# What was measured:
# [1] = test system: RAW-Dual; experiment: NF-kB SEAP reporter activity, fold change vs agonist alone; cytotoxicity flag (confluency mask): not cytotoxic; higher = enhanced NF-kB activity
# In short: (§1)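 RAW-Dual macrophages were seeded in DMEM at 50,000 cells/well in 384-well plates, given 50 nL of library stock by pin tool, and given a PRR agonist 1 h later. Plates were held at 37 °C, 5% CO2 for 20 hours, after which supernatant was read for IRF by QuantiLuc luminescence and for NF-κB by QuantiBlue absorbance at 620 nm. Reporter activity is expressed as fold change over wells that received agonist alone. A well was called cytotoxic when IncuCyte confluency fell below 70% of agonist controls in both mask sets.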
# [2] = test system: RAW-Dual; experiment: NF-kB SEAP reporter activity, fold change vs agonist alone; higher = enhanced NF-kB activity
# In short: as §1
# [3] = test system: RAW-Dual; experiment: NF-kB SEAP reporter activity, fold change vs agonist alone; cytotoxicity flag (confluency mask): cytotoxic (confluency <70% of control); higher = enhanced NF-kB activity
# In short: as §1
# [4] = agonist: ODN 1826 (TLR9) 0.5 ug/mL
# [5] = agonist: Pam2CSK4 (TLR2/6) 0.1 ug/mL
# [6] = agonist: Pam3CSK4 (TLR2/1) 0.1 ug/mL
# [7] = library stock concentration (final ~1000-fold dilution): 10 mM, cytotoxicity flag (confluency mask): not cytotoxic, agonist: Imiquimod (TLR7) […]
# [8] = library stock concentration (final ~1000-fold dilution): 10 mM, cytotoxicity flag (confluency mask): not cytotoxic, agonist: MPLA (TLR4) […]
# [9] = library stock concentration (final ~1000-fold dilution): 10 mM, cytotoxicity flag (confluency mask): cytotoxic (confluency <70% of control), agonist: Imiquimod (TLR7) […]
# [10] = library stock concentration (final ~1000-fold dilution): 10 mM, cytotoxicity flag (confluency mask): cytotoxic (confluency <70% of control), agonist: MPLA (TLR4) […]
structure (smiles),measurement,setting,value
CCOC(=O)/C=C/c1ccc(O)c(OC)c1 (library stock concentration (final ~1000-fold dilution): 10 mM),NF-kB SEAP reporter activity,[1]; agonist: LPS (TLR4) 0.1 ug/mL,0.998
same,NF-kB SEAP reporter activity,[1]; [4],1.03
same,NF-kB SEAP reporter activity,[1]; [5],0.959
same,NF-kB SEAP reporter activity,[1]; [6],1.07
CCOC(=O)/C=C/c1ccc(O)c(OC)c1,NF-kB SEAP reporter activity,[2]; [7],1.08
same,NF-kB SEAP reporter activity,[2]; [8],1.2
COc1cc2nccc(Oc3ccc(NC(=O)Nc4ccc(F)cc4F)c(F)c3)c2cc1OC (library stock concentration (final ~1000-fold dilution): 10 mM),NF-kB SEAP reporter activity,[3]; agonist: LPS (TLR4) 0.1 ug/mL,0.806
same,NF-kB SEAP reporter activity,[3]; [4],0.587
same,NF-kB SEAP reporter activity,[3]; [5],0.463
same,NF-kB SEAP reporter activity,[3]; [6],0.717
COc1cc2nccc(Oc3ccc(NC(=O)Nc4ccc(F)cc4F)c(F)c3)c2cc1OC,NF-kB SEAP reporter activity,[2]; [9],0.799
same,NF-kB SEAP reporter activity,[2]; [10],0.975
COc1ncc(-c2ccc3nccc(-c4ccnnc4)c3c2)cc1NS(=O)(=O)c1ccc(F)cc1F (library stock concentration (final ~1000-fold dilution): 10 mM),NF-kB SEAP reporter activity,[1]; agonist: LPS (TLR4) 0.1 ug/mL,6.18
same,NF-kB SEAP reporter activity,[1]; [4],0.959
same,NF-kB SEAP reporter activity,[1]; [5],2.26
same,NF-kB SEAP reporter activity,[1]; [6],0.801
COc1ncc(-c2ccc3nccc(-c4ccnnc4)c3c2)cc1NS(=O)(=O)c1ccc(F)cc1F,NF-kB SEAP reporter activity,[2]; [7],0.912
same,NF-kB SEAP reporter activity,[2]; [8],0.957
CC1CNCCCN1S(=O)(=O)c1cccc2cncc(F)c12.Cl.O.O (stereo unspecified),NF-kB SEAP reporter activity,[2]; [7],1.01
same,NF-kB SEAP reporter activity,[2]; [8],1.08
CC1CNCCCN1S(=O)(=O)c1cccc2cncc(F)c12.Cl.O.O (stereo unspecified) (library stock concentration (final ~1000-fold dilution): 10 mM),NF-kB SEAP reporter activity,[1]; agonist: LPS (TLR4) 0.1 ug/mL,1.11
same,NF-kB SEAP reporter activity,[1]; [4],0.99
same,NF-kB SEAP reporter activity,[1]; [5],1.27
same,NF-kB SEAP reporter activity,[1]; [6],1.5
COC(=O)NC(C(=O)N1CCCC1c1ncc(-c2ccc(-c3ccc(-c4cnc(C5CCCN5C(=O)C(NC(=O)OC)C(C)C)[nH]4)cc3)cc2)[nH]1)C(C)C.Cl.Cl (stereo unspecified) (library stock concentration (final ~1000-fold dilution): 10 mM),NF-kB SEAP reporter activity,[1]; agonist: LPS (TLR4) 0.1 ug/mL,1.85
same,NF-kB SEAP reporter activity,[1]; [4],0.91
same,NF-kB SEAP reporter activity,[1]; [5],1.02
same,NF-kB SEAP reporter activity,[1]; [6],0.606
COC(=O)NC(C(=O)N1CCCC1c1ncc(-c2ccc(-c3ccc(-c4cnc(C5CCCN5C(=O)C(NC(=O)OC)C(C)C)[nH]4)cc3)cc2)[nH]1)C(C)C.Cl.Cl (stereo unspecified),NF-kB SEAP reporter activity,[2]; [8],1.76
CC(C)CN(CC(O)C(Cc1ccccc1)NC(=O)OC1CCOC1)S(=O)(=O)c1ccc(N)cc1 (stereo unspecified) (library stock concentration (final ~1000-fold dilution): 10 mM),NF-kB SEAP reporter activity,[1]; agonist: LPS (TLR4) 0.1 ug/mL,1.41
same,NF-kB SEAP reporter activity,[1]; [4],1.74
same,NF-kB SEAP reporter activity,[1]; [5],1.45
same,NF-kB SEAP reporter activity,[1]; [6],1.32
CC(C)CN(CC(O)C(Cc1ccccc1)NC(=O)OC1CCOC1)S(=O)(=O)c1ccc(N)cc1 (stereo unspecified),NF-kB SEAP reporter activity,[2]; [7],1.3
same,NF-kB SEAP reporter activity,[2]; [8],1.6
CC1CCOC2Cn3cc(C(=O)NCc4ccc(F)cc4F)c(=O)c(O)c3C(=O)N12 (stereo unspecified) (library stock concentration (final ~1000-fold dilution): 10 mM),NF-kB SEAP reporter activity,[1]; agonist: LPS (TLR4) 0.1 ug/mL,0.989
same,NF-kB SEAP reporter activity,[1]; [4],0.999
same,NF-kB SEAP reporter activity,[1]; [5],1.09
same,NF-kB SEAP reporter activity,[1]; [6],0.921
CC1CCOC2Cn3cc(C(=O)NCc4ccc(F)cc4F)c(=O)c(O)c3C(=O)N12 (stereo unspecified) (library stock concentration (final ~1000-fold dilution): 2 mM),NF-kB SEAP reporter activity,[1]; agonist: LPS (TLR4) 0.1 ug/mL,1.23
same,NF-kB SEAP reporter activity,[1]; [4],0.967
same,NF-kB SEAP reporter activity,[1]; [5],0.958
same,NF-kB SEAP reporter activity,[1]; [6],0.873
CC1CCOC2Cn3cc(C(=O)NCc4ccc(F)cc4F)c(=O)c(O)c3C(=O)N12 (stereo unspecified),NF-kB SEAP reporter activity,"[2]; library stock concentration (final ~1000-fold dilution): 2 mM, cytotoxicity flag (confluency mask): not cytotoxic, agonist: MPLA (TLR4) […]",0.994
same,NF-kB SEAP reporter activity,[2]; [7],1.18
same,NF-kB SEAP reporter activity,[2]; [8],0.999
CCOC(=O)C(CCc1ccccc1)NC1CCc2ccccc2N(CC(=O)O)C1=O.Cl (stereo unspecified) (library stock concentration (final ~1000-fold dilution): 10 mM),NF-kB SEAP reporter activity,[1]; agonist: LPS (TLR4) 0.1 ug/mL,0.997
same,NF-kB SEAP reporter activity,[1]; [4],0.98
same,NF-kB SEAP reporter activity,[1]; [5],1.03
same,NF-kB SEAP reporter activity,[1]; [6],0.994
CCOC(=O)C(CCc1ccccc1)NC1CCc2ccccc2N(CC(=O)O)C1=O.Cl (stereo unspecified),NF-kB SEAP reporter activity,[2]; [7],0.99
same,NF-kB SEAP reporter activity,[2]; [8],0.958
CC(C(=O)O)c1ccc(C(=O)c2cccs2)cc1 (stereo unspecified) (library stock concentration (final ~1000-fold dilution): 10 mM),NF-kB SEAP reporter activity,[1]; agonist: LPS (TLR4) 0.1 ug/mL,1.19
same,NF-kB SEAP reporter activity,[1]; [4],0.999
same,NF-kB SEAP reporter activity,[1]; [5],1.06
same,NF-kB SEAP reporter activity,[1]; [6],1.07
CC(C(=O)O)c1ccc(C(=O)c2cccs2)cc1 (stereo unspecified),NF-kB SEAP reporter activity,[2]; [7],0.601
same,NF-kB SEAP reporter activity,[2]; [8],0.825
CCCS(=O)c1ccc2nc(NC(=O)OC)[nH]c2c1 (stereo unspecified),NF-kB SEAP reporter activity,[2]; [7],1.04
same,NF-kB SEAP reporter activity,[2]; [8],0.808
COC(=O)Nc1nc2ccc(C(=O)c3cccs3)cc2[nH]1,NF-kB SEAP reporter activity,[2]; [9],2.68
same,NF-kB SEAP reporter activity,[2]; [10],2.1
COC(=O)Nc1nc2ccc(C(=O)c3cccs3)cc2[nH]1 (library stock concentration (final ~1000-fold dilution): 10 mM),NF-kB SEAP reporter activity,[3]; agonist: LPS (TLR4) 0.1 ug/mL,2.52
same,NF-kB SEAP reporter activity,[3]; [4],3.14
same,NF-kB SEAP reporter activity,[3]; [5],1.85
same,NF-kB SEAP reporter activity,[3]; [6],1.76
CCCS(=O)c1ccc2nc(NC(=O)OC)[nH]c2c1 (stereo unspecified) (library stock concentration (final ~1000-fold dilution): 10 mM),NF-kB SEAP reporter activity,[1]; agonist: LPS (TLR4) 0.1 ug/mL,1.06
same,NF-kB SEAP reporter activity,[1]; [4],0.948
same,NF-kB SEAP reporter activity,[1]; [5],1.05
same,NF-kB SEAP reporter activity,[1]; [6],1.09
CCCS(=O)(=O)NC1CC(N(C)c2ncnc3[nH]ccc23)C1 (stereo unspecified) (library stock concentration (final ~1000-fold dilution): 10 mM),NF-kB SEAP reporter activity,[1]; agonist: LPS (TLR4) 0.1 ug/mL,0.584
same,NF-kB SEAP reporter activity,[1]; [4],0.746
same,NF-kB SEAP reporter activity,[1]; [5],0.786
same,NF-kB SEAP reporter activity,[1]; [6],0.875
CCCS(=O)(=O)NC1CC(N(C)c2ncnc3[nH]ccc23)C1 (stereo unspecified),NF-kB SEAP reporter activity,[2]; [7],0.73
same,NF-kB SEAP reporter activity,[2]; [8],0.764
Cl.O=C1c2cccc3c2C(CCC3)CN1C1CN2CCC1CC2 (stereo unspecified),NF-kB SEAP reporter activity,"[2]; library stock concentration (final ~1000-fold dilution): 10 mM water, cytotoxicity flag (confluency mask): not cytotoxic, agonist: Imiquimod (TLR7) […]",0.577
same,NF-kB SEAP reporter activity,"[2]; library stock concentration (final ~1000-fold dilution): 10 mM water, cytotoxicity flag (confluency mask): not cytotoxic, agonist: MPLA (TLR4) […]",0.711
Cl.O=C1c2cccc3c2C(CCC3)CN1C1CN2CCC1CC2 (stereo unspecified) (library stock concentration (final ~1000-fold dilution): 10 mM water),NF-kB SEAP reporter activity,[1]; agonist: LPS (TLR4) 0.1 ug/mL,0.985
same,NF-kB SEAP reporter activity,[1]; [4],0.593
same,NF-kB SEAP reporter activity,[1]; [5],0.966
same,NF-kB SEAP reporter activity,[1]; [6],0.917
CCN(CC)CCNC(=O)c1c(C)[nH]c(/C=C2\C(=O)Nc3ccc(F)cc32)c1C.O=C(O)CC(O)C(=O)O (library stock concentration (final ~1000-fold dilution): 10 mM),NF-kB SEAP reporter activity,[1]; agonist: LPS (TLR4) 0.1 ug/mL,0.295
same,NF-kB SEAP reporter activity,[1]; [4],0.21
same,NF-kB SEAP reporter activity,[1]; [5],0.27
same,NF-kB SEAP reporter activity,[1]; [6],0.317
